Data reported in PubChem BioAssay AID720519 (National Center for Advancing Translational Sciences (NCATS), 2013).
Results filed as inconclusive are left out. Activity calls are given as the source filed them. Calls follow the shape of the dose curve; as a rule, active = well fitted activation curve with a large enough effect; inconclusive = small, poorly fitted or top-dose-only effect; inactive = flat fitted curve, though single readings scatter.

Test: qHTS for Inhibitors of Cell Surface uPA Generation: Confirmatory Assay for Cherry-picked Compounds
Settings: cell surface uPA activity generation, qHTS confirmation; series mostly up to 115 µM
In short: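 RAW 264.7 cells at 4000/well, incubated overnight, then treated with compounds. After 24 h at 37 C, viability was read by ATPlite luminescence. An increase in signal indicates blocked uPA-dependent LF entry.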
Potency is read from the fitted curve at half-maximal effect.

Potency, active:
COc1cc2c(OC(C)=O)c3c(c(-c4ccc5c(c4)OCO5)c2cc1OC)C(=O)OC3 2.33 µM

Potency, inactive:
CCCCN(CC(=O)NCc1ccc(F)cc1)C(=O)c1ccco1
COc1ccc(C(=O)NCCOC(C)C)cc1OC1CCN(C(C)=O)CC1
Cc1nn2c(=O)cc(CSc3nc4ccccc4[nH]3)nc2s1
CCOc1cc(N2CCOCC2)c(OCC)cc1NC(=O)c1[nH]c(C)c(C(C)=O)c1C
Cn1c(=O)c2c(ncn2CCO)n(C)c1=O
CC1CC(=O)Nc2ccccc2N1C(=O)Cn1cnc2ccc(Br)cc2c1=O (centres undefined)
Cc1ccc(C(=O)NNC(=O)CNc2cccc(Cl)c2)cc1
C[C@H](CO)N1C[C@H](C)[C@@H](CN(C)C(=O)Nc2ccccc2)Oc2ccc(NC(=O)Cn3cnnn3)cc2C1=O
COc1cccc(C(=O)NCC(c2ccco2)N2CCc3ccccc3C2)c1 (centres undefined)
O=C(NCCOc1ccc(F)cc1)C1CCN(S(=O)(=O)c2ccccc2)CC1
O=C(Nc1ccc(Cl)cn1)C1CCCN(c2ncnc3c2nc2n3CCCCC2)C1 (centres undefined)
O=C(O)CCc1nn2c3ccccc3n(CC(=O)O)c2nc1=O
O=C(O)c1ccc(-n2nnnc2SCc2cccc(Br)c2)cc1
O=C(COc1ncnc2sccc12)Nc1cccc(S(=O)(=O)N2CCCC2)c1
C[n+]1c2cc(N)ccc2cc2ccc(N)cc21
O=C(c1cccc(F)c1)N1CCN(Cc2cccc(Br)c2)CC1
CC(C)(C)NC(=O)C(c1cccs1)N(C(=O)c1csnn1)c1ccccc1F (centres undefined)
Cc1ccc(N=C2SCCCN2C(=O)c2cccc(N3C(=O)CCC3=O)c2)cc1Cl
Cc1ccc2cccc(OCCCOc3ccccc3CO)c2n1
Cc1ccc(C23CC4CC(CC(C(=O)NN)(C4)C2)C3)cc1
Cc1oc2c(Cl)c(Cl)c(O)c(CN(C)C)c2c1C(=O)c1ccc(Cl)cc1
Cc1ccc(OCc2cc(C(=O)N(C)Cc3cc(C4CC4)n[nH]3)no2)cc1C
CC1CCC(NC(=O)c2nn(C)c3c2CS(=O)(=O)c2ccccc2-3)CC1 (centres undefined)
COC(=O)[C@]1(Cc2ccccc2)N[C@H](CN(C)C(=O)c2ccccc2)[C@@H]2C(=O)N(Cc3ccccc3)C(=O)[C@@H]21
CC(C)NC(=O)CN1CCC(c2nc3ccccc3[nH]2)CC1
Cc1cccc(Nc2ccc(NCc3ccccc3)nn2)c1
CC(=O)c1cnc2nc(SCc3cccc(C)c3)nn2c1C
O=C(CN1CCN(Cc2ccc(Cl)cc2)C1=O)NCc1cccs1
CNS(=O)(=O)c1cc(-c2nnc(Nc3ccc(CC(N)=O)cc3)c3ccccc23)ccc1C
Cc1ccc(C(=O)NC(=S)Nc2ccc3[nH]c(=O)[nH]c3c2)c(C)c1
C=C(C)C(=O)O[C@H]1C/C(C)=C\C(=O)/C=C(\C)[C@H](O)[C@@H]2OC(=O)C(=C)[C@@H]21
COc1ccccc1NC(=O)Cn1nnc(-c2ccccc2NC(=O)c2cc3ccccc3oc2=O)n1
Cc1ccc2nc(Nc3ccc(Cl)cc3)c3nncn3c2c1
Cc1ccc(S(=O)(=O)N2CCC(C(=O)OC(C)C(=O)NC3CCCCC3C)CC2)cc1 (centres undefined)
CCCN1CCN(CC(=O)Nc2nncs2)CC1
COCCNC(=O)C(c1c[nH]c2ccccc12)N(C(=O)c1snc(C(N)=O)c1N)c1cccc(OC)c1 (centres undefined)
COCCN(C(=O)c1ccccc1OC)c1nnc(C)s1
COc1ccc(C(=O)NC(C)c2cnn(-c3ccccn3)c2C)o1 (centres undefined)
